Results: the supplement of paper PMC6555819

How the values were obtained:
Test in all cases: PBM binding z-score (relative to random genomic background probes); higher = stronger binding; sequences stand for … in GC…GCGATTGACAGCGTAGAATGAAGG
[1] = tested on: PPARg:RXRa DBDmut IVT, anti-RXR (DBD mutation: RXRa K156A/R161A, NR concentration 270 nM, RXRa partner concentration 90 nM)
Outline: (§1)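 Binding z-scores take random background probes as their reference. They come from custom Agilent 4×180K protein-binding microarrays incubated 1 h with ligand-free nuclear receptor dimers, with antibodies against each partner (one per run) detecting binding. Scanned fluorescence was regression-normalized.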

[2] = tested on: PPARg:RXRa IVT, anti-PPARg (NR concentration 270 nM, RXRa partner concentration 90 nM)
Outline: as §1

[3] = tested on: PPARg DBDmut:RXRa IVT, anti-PPARg (DBD mutation: PPARg1 K132A/R137A, NR concentration 270 nM, RXRa partner concentration 90 nM)
Outline: as §1

[4] = tested on: PPARg DBDmut IVT, anti-PPARg (DBD mutation: PPARg1 K132A/R137A, NR concentration 270 nM)
Outline: as §1

[5] = tested on: PPARg homodimer (NR concentration 180 nM)
Outline: as §1

[6] = tested on: PXR:RXRa (NR concentration 270 nM, RXRa partner concentration 90 nM)
Outline: as §1

[7] = tested on: PXR homodimer (NR concentration 270 nM)
Outline: as §1

[8] = tested on: RARa:RXR (NR concentration 270 nM, RXRa partner concentration 90 nM)
Outline: as §1

[9] = tested on: RARa homodimer (NR concentration 270 nM)
Outline: as §1

[10] = tested on: RARb:RXRa (NR concentration 270 nM, RXRa partner concentration 90 nM)
Outline: as §1

Sequence | PBM binding z-score [1] | PBM binding z-score [2] | PBM binding z-score [3] | PBM binding z-score [4] | PBM binding z-score [5] | PBM binding z-score [6] | PBM binding z-score [7] | PBM binding z-score [8] | PBM binding z-score [9] | PBM binding z-score [10]
ACTATTACTTGACTTAGGGCAACCGATACGACGC | 0.692 | 0.81 | 1.57 | 1.96 | 1.24 | 0.284 | 0.533 | 0.623 | 1.42 | 0.876
CCTGCTAGCTCAATGGTCAGCTAAAGCAGCTCGC | -0.172 | -0.705 | -1.42 | -1.42 | -0.534 | -0.568 | -0.761 | -0.44 | -0.89 | 0.0479
AGAATGAGGTTATTAAGATCATGGAATTGCGGTC | 3.59 | 3.1 | 0.789 | 1.06 | 0.459 | 1.53 | 1.15 | 1.53 | 0.293 | 1.36
CCTAGCAGGCCAGGGTGACTCAAGCATTTCGCTT | 0.555 | 0.0938 | -1.83 | -1.19 | -0.646 | -0.537 | -0.777 | -0.0885 | -0.299 | 0.148
GTACCAAGGTGAATAGATCGTTGATGAGTAGGCG | 1.62 | 1.74 | 0.415 | 0.448 | 0.785 | -0.0465 | -0.049 | 0.221 | 0.712 | 1.13
ACTTACGGGTCAACGAGGTTATAGCACGCGTATA | 3.5 | 4.09 | 1.65 | 1.55 | 2.55 | 5.1 | 3.34 | 5.39 | 1.16 | 4.13
TCTTCTAGATCAAAGGTTAAGAAAGCCGAAGCCT | 2.42 | 3.52 | 0.463 | 0.915 | 1.09 | 1.63 | -0.258 | 2.74 | 0.0747 | 1.98
CCAGACAGGTGAAAGGTAATTCAGTCTGGTACGC | 2.07 | 2.63 | -0.0152 | -0.567 | 1.43 | 0.676 | -0.138 | 1.49 | 0.566 | 0.958
CCTTACGGGTCACTGACAGGTTACAGCATTTGGA | 3.39 | 4.02 | 0.114 | -0.264 | 2.85 | 3.59 | 0.0317 | 4.5 | 0.367 | 4.06
ATATGTAGGTTAAGGGTCATTCACGTTGGTTCGC | 7.26 | 8.08 | 3.39 | 2.65 | 4.43 | 4.79 | 0.957 | 5.91 | 1.47 | 3.54
GCTGCTAGGTCAACTGACGGTCAGCTAAAGCTCG | 5.14 | 4.49 | 0.437 | -0.0795 | 4.42 | 2.08 | -0.874 | 4.58 | 1.05 | 4.56
CGATCTAGGTCATCCAGGACAGTGAATACATTGA | 7.91 | 8.21 | 6.15 | 1.47 | 2.27 | 2.13 | 1.59 | 2.41 | 0.582 | 3.89
ACATGTAGGTTAAGGGTCATTCAGGTTGGTTCGC | 6.63 | 7.34 | 4.14 | 3.37 | 4.52 | 5.46 | 2.78 | 5.86 | 2.44 | 3.53
CCTTACGGTTCACTCCAGGTTATAGCATCGGAGT | 0.278 | 0.401 | 0.147 | 1.01 | 1.62 | 3.53 | 1.46 | 2.25 | 1.57 | 1.29
ATCGAAAGGTCGATGAGGTGAGTATACACCGTTT | 0.00502 | 1.61 | 1.01 | 0.136 | 1.49 | 2.58 | 1.07 | 2.98 | 0.305 | 3.37
TAGCCTAGGTCACGCGGGCCAGTATAGTGTCGGC | 2.95 | 4.27 | -0.0213 | 0.00762 | 1.6 | 1.84 | -0.691 | 3.32 | -0.183 | 4.33
TGAATGAGCTTAAAGATCAGGGAACGTGGCGTCG | -0.909 | -0.722 | -0.0715 | -0.43 | -0.49 | -0.508 | -0.697 | -0.284 | -0.372 | -0.351
TCAGACAAGTGAAGGTAACTCAGGTACGCAGTCG | 2.07 | 0.111 | 0.0158 | -0.174 | -0.105 | 0.509 | -0.105 | 0.807 | -0.0772 | 0.197
CAAACTCGGTCACGAAAGGTCAAAGTCGAATGAC | 5.23 | 5.86 | 1.31 | 0.821 | 7.09 | 6.39 | 2.67 | 6.96 | 4.39 | 5.02
GCTATTAGTTGAAAGGGCAACCTAATGATTCTCG | 0.686 | 0.831 | 0.904 | 0.354 | 0.978 | 0.94 | 0.54 | 1.56 | 0.795 | 2.02
TCTATTAGTTGAAGGGCAAGCGACGAGTCCGTTT | 2.2 | 0.635 | 0.42 | 0.671 | 0.728 | 0.841 | 0.859 | 0.478 | 0.687 | 1.53
CAAACTATGTCAAAGGTCAAAGTCGAGCCAACCA | 5.12 | 6.61 | 1.88 | 0.733 | 3.54 | 5.93 | 1.52 | 7.09 | 2.38 | 5.1
GGAACGAGGGCATTCGAGTTGATTGCATGGCGAT | 2.85 | 2.45 | 0.178 | -0.205 | -0.105 | 3.88 | 1.55 | 1.03 | -0.634 | 1.84
CGTCCAAGGCCAATGCTAGGTCAGTGAAAGCATT | -0.0283 | 0.421 | -0.963 | -1.46 | 0.131 | 0.224 | -0.267 | 0.552 | -1.03 | 2.19
CGAACGAGGTCAAGGACAGTGAATCTCCGCACGC | 5.22 | 5.6 | 0.997 | -0.199 | 2.14 | 4.9 | 0.979 | 5.15 | 0.619 | 5.24

Sequence | PBM binding z-score [1] | PBM binding z-score [2] | PBM binding z-score [3] | PBM binding z-score [4] | PBM binding z-score [5] | PBM binding z-score [6] | PBM binding z-score [7] | PBM binding z-score [8] | PBM binding z-score [9] | PBM binding z-score [10]
CGTACTAGGTCATCCAGGACAGTGAATACATTGA | 7.23 | 7.74 | 1.93 | 1.33 | 2.23 | 1.87 | 0.94 | 2.45 | 0.55 | 3.8
ATCTCTAGGTAAAGATCAGTGAAAGATCGATAGA | 1.79 | 1.45 | 0.659 | 1.08 | 0.78 | -0.0968 | 0.169 | 0.174 | 0.687 | 0.0569
ATCTCTAGGTAACAAGTTCAGTTAAAGAGAGGAC | 2.97 | 2.91 | 1.33 | 1.39 | 1.31 | 1.79 | 1.75 | 0.869 | 1.39 | 1.71
TAGCCTAGGTGATGCGGGCCAGTATAGTGTCGGC | -0.174 | 0.433 | -0.831 | -0.995 | -1 | -0.852 | -0.76 | -0.959 | -0.718 | -0.225
ATATGTAGGTTATCGGGTGATTCAGTTTGCGCAT | 7.59 | 7.22 | 2.9 | 2.24 | 1.51 | 1.07 | 1.12 | 0.995 | 1.96 | 1.15
CCTAGTTGGTCCAGGTCACACACGCTATAGGTAC | 1.21 | 2.28 | 0.272 | 0.266 | 2.22 | 2.34 | 1.6 | 2.66 | 1.7 | 2.59
CCGACCGGGGCATAAGGTTACCATAAGCCAGCCC | 0.165 | 0.416 | -0.828 | -1.51 | 0.811 | 0.533 | -0.0926 | 1.79 | -0.565 | 1.8
CGAACTAGGTCAAGGACATTGAATCTCCGCACGC | 8.24 | 7.84 | 1.49 | 0.731 | 1.29 | 1.56 | 0.252 | 2.12 | 0.87 | 3.98
TCTTGTTGATCAATAGAGGTTAAGAAAGTGCGCT | 1.5 | 0.913 | 0.422 | 1.13 | 0.192 | 2.89 | 0.147 | 1.71 | 0.519 | 1.05
AGACCAAGGTGATCGTGAGGTCGTTGATACTAAC | 0.783 | 0.9 | -0.832 | -0.109 | 0.38 | 2.79 | 0.858 | 1.72 | -0.21 | 1.32
CTTCCAAGGTCATAGGAGGTCAGTGAAGACAGAT | 3.59 | 4.67 | 1.93 | 1.31 | 4.55 | 6.93 | 4.92 | 6.14 | 3.57 | 5.42
CGAGACAGGTGAGAAGGTAACTCAGCCTCGATTA | 0.944 | 0.575 | -0.719 | -0.428 | 0.307 | -0.433 | -0.255 | -0.528 | -0.321 | 0.602
ATCTCTAGGTAACGATAGTTCAGTGAATGCAAAT | 3.41 | 3.08 | 1.42 | 1.62 | 0.431 | 0.926 | 0.85 | 0.162 | 0.352 | 0.902
TGTTGTAGATCAAAGGTTAAGAAAGCCGAAGCCT | -0.0218 | 3.76 | 0.531 | 0.517 | 1.54 | 2.04 | 0.18 | 2.87 | 0.902 | 1.89
TCATATAGGTAATACAGGTGACAGTCGGCATCTA | 4.18 | 3.85 | 1.35 | 1.53 | 1.04 | 0.765 | 0.723 | 1 | 1.35 | 0.683
CTAACTAGGTCAAGAGGTCAAAGTCCGCTTCCCG | 8.74 | 8.7 | 3.27 | 2.76 | 5.39 | 6.07 | 2.21 | 7.15 | 1.67 | 5.5
TCTAGCAGGCCAGAGTGTCACTCAAGAGGTACGG | 0.735 | 0.187 | -0.515 | -1.96 | -0.804 | -0.229 | -0.833 | 0.142 | -1.77 | 0.361
TCAGACAGGTTAAGGTAACTCAGGTACGCAGTCG | 2.56 | 0.69 | 0.624 | 0.18 | 1.1 | 1.1 | 0.461 | 1.54 | 0.655 | 1.51
AGTCAAAGTTCATCTAGGTAACGTCAGATATGCT | 1.33 | 4.32 | 2.61 | 1.98 | 5.02 | 5.36 | 7.19 | 4.41 | 2.97 | 4.96
TCTTGTAGATCAATAGGGGTTAAGAAAGTGCGCT | 2.59 | 1.26 | 1.26 | 1.11 | 1.01 | 3.87 | 0.265 | 2.8 | 0.509 | 1.2
CGTCCAAGGTCAGCAGCTCAGTGAAAGCGACGTG | 2.5 | 2.27 | -0.354 | -0.261 | 1.96 | 2.16 | -0.1 | 2.83 | 0.297 | 4.83
ATCGAGAGGTCGACGAGGTGAGTATACACCGTTT | 0.355 | 1.71 | -0.00601 | 0.563 | 0.663 | 2.43 | 0.615 | 2.84 | -0.215 | 2.8
GAAACGAGGGCATTCGAGTTGATAGCATGGCGAT | 4.26 | 3.42 | 0.513 | 0.0284 | -0.429 | 3.68 | 1.26 | 0.561 | 0.0115 | 1.85
CCTGCTAGGTCATGCTCAGCTAATCTACAGTATG | 4.78 | 3.37 | 0.405 | 0.309 | 0.827 | 0.957 | -0.979 | 2.05 | -0.229 | 3.75
